# ± gives the standard deviation of the averaged measurements.
# Assays:
# Assay in all cases: promoter activity interaction Z-score (Lux/OD deviation from empty-vector control); higher = stronger promoter induction by the compound
# [1] = system: E. coli BW25113 tolCp lux reporter
# Procedure, shortened: (§1)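 Every compound was given at four 1:2 dilutions, in biological duplicates, to E. coli BW25113 carrying low-copy luxCDABE promoter reporters in wild-type or single-gene deletion backgrounds. Growth in 40 µl LB Lennox in 384-well plates at 37°C was followed by OD600 and luminescence readings every 30 min for 12 h, integrated over 0–8 h for wild type and 1–9 h for deletion strains, with wells below 10% of the median growth value excluded. Scores are Z-transformed residuals of growth-normalised luminescence fitted against a control.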
# [2] = system: E. coli BW25113 acrABp lux reporter
# Procedure, shortened: as §1
# [3] = system: E. coli BW25113 micFp lux reporter
# Procedure, shortened: as §1
# [4] = system: E. coli BW25113 ompFp lux reporter
# Procedure, shortened: as §1
# [5] = system: E. coli BW25113 robp lux reporter
# Procedure, shortened: as §1
# [6] = system: E. coli BW25113 soxSp lux reporter
# Procedure, shortened: as §1
# [7] = 22.7 µg/ml, genetic background: wild type
# [8] = 22.7 µg/ml, genetic background: ΔmarA
# [9] = 22.7 µg/ml, genetic background: Δrob
# [10] = 22.7 µg/ml, genetic background: ΔsoxS
# [11] = 45.3 µg/ml, genetic background: wild type
# [12] = 45.3 µg/ml, genetic background: ΔmarA
# [13] = 45.3 µg/ml, genetic background: Δrob
# [14] = 45.3 µg/ml, genetic background: ΔsoxS
# [15] = 90.6 µg/ml, genetic background: wild type
# [16] = 90.6 µg/ml, genetic background: ΔmarA
# [17] = 90.6 µg/ml, genetic background: Δrob
# [18] = 90.6 µg/ml, genetic background: ΔsoxS
# [19] = 181.2 µg/ml, genetic background: wild type
# [20] = 181.2 µg/ml, genetic background: ΔmarA
# [21] = 181.2 µg/ml, genetic background: Δrob
# [22] = 181.2 µg/ml, genetic background: ΔsoxS
compound,measurement,setting,value
COc1cc(NS(=O)(=O)c2ccc(N)cc2)ncn1 [Sulfamonomethoxine],promoter activity interaction Z-score,"[1]; 28 µg/ml, genetic background: Δrob",-0.142 ± 0.15
same,promoter activity interaction Z-score,"[1]; 28 µg/ml, genetic background: ΔsoxS",0.453 ± 0.22
same,promoter activity interaction Z-score,"[1]; 56.1 µg/ml, genetic background: wild type",0.726 ± 1
same,promoter activity interaction Z-score,"[1]; 56.1 µg/ml, genetic background: ΔmarA",0.457 ± 1.5
same,promoter activity interaction Z-score,"[1]; 56.1 µg/ml, genetic background: Δrob",-0.189 ± 0.24
same,promoter activity interaction Z-score,"[1]; 56.1 µg/ml, genetic background: ΔsoxS",0.283 ± 0.55
C[C@]12CCC(=O)C=C1CC[C@@H]1[C@@H]2[C@@H](O)C[C@@]2(C)[C@H]1CC[C@]2(O)C(=O)CO [Hydrocortisone],promoter activity interaction Z-score,[2]; [7],0.0762 ± 0.23
same,promoter activity interaction Z-score,[2]; [8],1.29 ± 0.12
same,promoter activity interaction Z-score,[2]; [9],0.155 ± 0.043
same,promoter activity interaction Z-score,[2]; [10],-0.247 ± 0.36
same,promoter activity interaction Z-score,[2]; [11],-0.118 ± 0.13
same,promoter activity interaction Z-score,[2]; [12],-0.299 ± 0.39
same,promoter activity interaction Z-score,[2]; [13],-0.0995 ± 0.075
same,promoter activity interaction Z-score,[2]; [14],-0.18 ± 0.021
same,promoter activity interaction Z-score,[2]; [15],-0.0327 ± 0.25
same,promoter activity interaction Z-score,[2]; [16],0.944 ± 0.81
same,promoter activity interaction Z-score,[2]; [17],-0.203 ± 0.1
same,promoter activity interaction Z-score,[2]; [18],-0.563 ± 0.76
same,promoter activity interaction Z-score,[2]; [19],-0.103 ± 0.25
same,promoter activity interaction Z-score,[2]; [20],0.322 ± 0.17
same,promoter activity interaction Z-score,[2]; [21],-0.0446 ± 0.063
same,promoter activity interaction Z-score,[2]; [22],-0.63 ± 0.4
same,promoter activity interaction Z-score,[3]; [7],-0.121 ± 0.17
same,promoter activity interaction Z-score,[3]; [8],-0.0598 ± 0.096
same,promoter activity interaction Z-score,[3]; [9],0.0274 ± 0.19
same,promoter activity interaction Z-score,[3]; [10],-0.338 ± 0.18
same,promoter activity interaction Z-score,[3]; [11],-0.199 ± 0.022
same,promoter activity interaction Z-score,[3]; [12],-0.00993 ± 0.17
same,promoter activity interaction Z-score,[3]; [13],-0.112 ± 0.071
same,promoter activity interaction Z-score,[3]; [14],-0.292 ± 0.17
same,promoter activity interaction Z-score,[3]; [15],-0.0486 ± 0.33
same,promoter activity interaction Z-score,[3]; [16],0.0152 ± 0.072
same,promoter activity interaction Z-score,[3]; [17],-0.0859 ± 0.072
same,promoter activity interaction Z-score,[3]; [18],-0.443 ± 0.012
same,promoter activity interaction Z-score,[3]; [19],-0.162 ± 0.41
same,promoter activity interaction Z-score,[3]; [20],0.0829 ± 0.11
same,promoter activity interaction Z-score,[3]; [21],0.0154 ± 0.043
same,promoter activity interaction Z-score,[3]; [22],-0.487 ± 0.11
same,promoter activity interaction Z-score,[4]; [7],-0.318 ± 0.33
same,promoter activity interaction Z-score,[4]; [8],-1.05 ± 0.19
same,promoter activity interaction Z-score,[4]; [9],-0.188 ± 0.34
same,promoter activity interaction Z-score,[4]; [10],-0.146 ± 0.36
same,promoter activity interaction Z-score,[4]; [11],-0.51 ± 0.41
same,promoter activity interaction Z-score,[4]; [12],-0.8954 ± 0.0059
same,promoter activity interaction Z-score,[4]; [13],-0.15 ± 0.053
same,promoter activity interaction Z-score,[4]; [14],-0.152 ± 0.059
same,promoter activity interaction Z-score,[4]; [15],-0.587 ± 0.064
same,promoter activity interaction Z-score,[4]; [16],-0.994 ± 0.16
same,promoter activity interaction Z-score,[4]; [17],-0.657 ± 0.24
same,promoter activity interaction Z-score,[4]; [18],-1.03 ± 0.14
same,promoter activity interaction Z-score,[4]; [19],-0.507 ± 0.061
same,promoter activity interaction Z-score,[4]; [20],-0.698 ± 0.09
same,promoter activity interaction Z-score,[4]; [21],-0.507 ± 0.34
same,promoter activity interaction Z-score,[4]; [22],-0.928 ± 0.4
same,promoter activity interaction Z-score,[5]; [7],0.0773 ± 1.2
same,promoter activity interaction Z-score,[5]; [8],0.0463 ± 0.066
same,promoter activity interaction Z-score,[5]; [9],0.694 ± 1.1
same,promoter activity interaction Z-score,[5]; [10],-0.236 ± 0.064
same,promoter activity interaction Z-score,[5]; [11],-0.333 ± 0.93
same,promoter activity interaction Z-score,[5]; [12],0.247 ± 0.23
same,promoter activity interaction Z-score,[5]; [13],0.312 ± 0.14
same,promoter activity interaction Z-score,[5]; [14],0.174 ± 0.55
same,promoter activity interaction Z-score,[5]; [15],-0.0645 ± 0.73
same,promoter activity interaction Z-score,[5]; [16],-0.315 ± 0.028
same,promoter activity interaction Z-score,[5]; [17],0.1 ± 1.2
same,promoter activity interaction Z-score,[5]; [18],-0.777 ± 0.35
same,promoter activity interaction Z-score,[5]; [19],-0.438 ± 0.64
same,promoter activity interaction Z-score,[5]; [20],-0.167 ± 0.27
same,promoter activity interaction Z-score,[5]; [21],0.558 ± 0.36
same,promoter activity interaction Z-score,[5]; [22],0.106 ± 1
same,promoter activity interaction Z-score,[6]; [7],0.274 ± 0.098
same,promoter activity interaction Z-score,[6]; [8],-0.206 ± 0.075
same,promoter activity interaction Z-score,[6]; [9],0.0559 ± 0.11
same,promoter activity interaction Z-score,[6]; [10],-0.266 ± 0.045
same,promoter activity interaction Z-score,[6]; [11],0.0799 ± 0.065
same,promoter activity interaction Z-score,[6]; [12],-0.198 ± 0.084
same,promoter activity interaction Z-score,[6]; [13],0.0141 ± 0.1
same,promoter activity interaction Z-score,[6]; [14],-0.247 ± 0.054
same,promoter activity interaction Z-score,[6]; [15],-0.0463 ± 0.13
same,promoter activity interaction Z-score,[6]; [16],-0.321 ± 0.095
same,promoter activity interaction Z-score,[6]; [17],-0.185 ± 0.0079
same,promoter activity interaction Z-score,[6]; [18],-0.58 ± 0.1
same,promoter activity interaction Z-score,[6]; [19],-0.0782 ± 0.16
same,promoter activity interaction Z-score,[6]; [20],-0.3408 ± 0.003
same,promoter activity interaction Z-score,[6]; [21],-0.284 ± 0.044
same,promoter activity interaction Z-score,[6]; [22],-0.743 ± 0.29
same,promoter activity interaction Z-score,[1]; [7],0.184 ± 0.076
same,promoter activity interaction Z-score,[1]; [8],0.724 ± 1.1
same,promoter activity interaction Z-score,[1]; [9],0.231 ± 1.1
same,promoter activity interaction Z-score,[1]; [10],-0.0445 ± 0.42
same,promoter activity interaction Z-score,[1]; [11],-0.258 ± 0.085
same,promoter activity interaction Z-score,[1]; [12],0.509 ± 1.2
same,promoter activity interaction Z-score,[1]; [13],0.65 ± 0.86
same,promoter activity interaction Z-score,[1]; [14],-1.3 ± 0.73
same,promoter activity interaction Z-score,[1]; [15],0.153 ± 0.86
same,promoter activity interaction Z-score,[1]; [16],0.621 ± 0.97
same,promoter activity interaction Z-score,[1]; [17],0.0433 ± 0.14
same,promoter activity interaction Z-score,[1]; [18],-0.413 ± 0.29
same,promoter activity interaction Z-score,[1]; [19],-0.363 ± 0.23
same,promoter activity interaction Z-score,[1]; [20],0.0951 ± 0.92
same,promoter activity interaction Z-score,[1]; [21],0.261 ± 1.6
same,promoter activity interaction Z-score,[1]; [22],0.18 ± 0.34
